Assay results reported in the supplement of paper PMC6992640.

tested on: UCD52 (cells of a triple-negative basal-like breast cancer xenograft); experiment: cell viability of combination (% of vehicle); higher = less cytotoxic; details: 1 µM; 72 h; partner dose: 10 nM
Method: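 PDX cells were treated for 72 h with each drug at 1 µM plus carfilzomib (10 nM; 100 nM for WHIM2). Luciferase viability is expressed as percent of vehicle.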

Compared with `CCCCCCCCCCCCCCCC[n+]1ccccc1.[Cl-]` [Cetylpyridinium Chloride] + CC(C)C[C@H](NC(=O)[C@H](CCc1ccccc1)NC(=O)CN1CCOCC1)C(=O)N[C@@H](Cc1ccccc1)C(=O)N[C@@H](CC(C)C)C(=O)[C@@]1(C)CO1 [Carfilzomib], `CCCCCCCCCCCCCCCC[N+](C)(C)C.[Br-]` [Cetrimonium Bromide (CTAB)] + CC(C)C[C@H](NC(=O)[C@H](CCc1ccccc1)NC(=O)CN1CCOCC1)C(=O)N[C@@H](Cc1ccccc1)C(=O)N[C@@H](CC(C)C)C(=O)[C@@]1(C)CO1 [Carfilzomib] is higher in “cell viability of combination” value: 48.1 for the first, 53.1 for the second.

First: Cc1cc(C(C#N)c2ccc(Cl)cc2)c(Cl)cc1NC(=O)c1cc(I)cc(I)c1O (stereo not given) [Closantel] + CC(C)C[C@H](NC(=O)[C@H](CCc1ccccc1)NC(=O)CN1CCOCC1)C(=O)N[C@@H](Cc1ccccc1)C(=O)N[C@@H](CC(C)C)C(=O)[C@@]1(C)CO1 [Carfilzomib]
Second: Cc1cc(C(C#N)c2ccc(Cl)cc2)c(Cl)cc1NC(=O)c1cc(I)cc(I)c1[O-].[Na+] (stereo not given) [Closantel Sodium] + CC(C)C[C@H](NC(=O)[C@H](CCc1ccccc1)NC(=O)CN1CCOCC1)C(=O)N[C@@H](Cc1ccccc1)C(=O)N[C@@H](CC(C)C)C(=O)[C@@]1(C)CO1 [Carfilzomib]
The “cell viability of combination” value of the first is lower: 65.7 for the first, 65.9 for the second.

`CCCCCCCCCCCC[N+](C)(C)CCOc1ccccc1.[Br-]` [Domiphen Bromide] + CC(C)C[C@H](NC(=O)[C@H](CCc1ccccc1)NC(=O)CN1CCOCC1)C(=O)N[C@@H](Cc1ccccc1)C(=O)N[C@@H](CC(C)C)C(=O)[C@@]1(C)CO1 [Carfilzomib] was tested, and the “cell viability of combination” value was 57.1.
